Assay results as given in PubChem BioAssay (Tox21).
Where “and” joins values, the source holds several entries; their conditions need not be identical. Identical values can stand only once. Records with an inconclusive call do not appear. A structure can be active in one record and inactive in another. Calls of active or inactive are those of the source. Unless noted, calls follow the shape of the dose curve; as a rule, active = well fitted curve in the direction sought with a large enough effect in the repeat runs; inconclusive = weak or mixed curves; inactive = no such curve, though single readings can be large; an effect the other way counts as inactive or inconclusive.

What was measured:
[1] = biological target: Acetylcholinesterase (Homo sapiens) (UniProt P22303); assay: Acetylcholinesterase (AChE) small molecule antagonists: colormetric cell-based qHTS assay (AID 1347395; calls by dose curve; also: nearly all actives have a fitted effect of over 30% in size; also: potency is read from the fitted curve at half-maximal effect)
In short: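 Cells (SH-SY5Y, 2,000 per well) are seeded and left overnight at 37 C. Compound is added for 30 min, then DTNB and acetylthiocholine for a further 90 min at 37 C before absorbance-based thiocholine detection.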

[2] = biological target: Acetylcholinesterase (Homo sapiens) (UniProt P22303); assay: Acetylcholinesterase (AChE) small molecule antagonists: enzyme-based qHTS assay (AID 1347397; calls by dose curve; also: nearly all actives have a fitted effect of over 55% in size; also: potency is read from the fitted curve at half-maximal effect); settings: Potency: AChE enzyme activity inhibition; outcome: AChE enzyme activity inhibition
In short: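 Human recombinant acetylcholinesterase; substrate acetylthiocholine; thiocholine quantified with DTNB (colorimetric). Compound preincubation 30 min RT; reaction 10 min RT.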

[3] = biological target: Acetylcholinesterase (Homo sapiens) (UniProt P22303); assay: Acetylcholinesterase (AChE) small molecule antagonists: fluorescence cell-based qHTS assay (AID 1347398; calls by dose curve; also: nearly all actives have a fitted effect of over 50% in size; also: potency is read from the fitted curve at half-maximal effect); settings: Potency: AChE activity; outcome: AChE activity
In short: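 Thiocholine generated from acetylthiocholine by SH-SY5Y cell AChE is detected with Thiolite Green (Ex/Em 490/520 nm) after 40 min at room temperature, following 30 min compound pretreatment at 37 C.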

[4] = biological target: Acetylcholinesterase (Homo sapiens) (UniProt P22303); assay: Acetylcholinesterase (AChE) small molecule antagonists: enzyme-based qHTS assay with human liver microsomes (AID 1347399; calls by dose curve; also: nearly all actives have a fitted effect of over 60% in size; also: potency is read from the fitted curve at half-maximal effect); settings: Potency: qHTS inhibition; outcome: qHTS inhibition
In short: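 Recombinant human AChE (50 mU/mL in the enzyme mix) and human liver microsomes (0.25 mg/mL final) were preincubated with compound and NADPH (0.25 mg/mL final) for 30 min at 37 C. Acetylthiocholine/DTNB was then added; thiocholine was read colorimetrically after 10 min at room temperature.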

[5] = biological target: Cytochrome P450 2D6 (Homo sapiens) (UniProt P10635); assay: Cytochrome P450 Family 2 Subfamily D Member 6 (CYP2D6) small molecule antagonists: luciferase reporter qHTS assay (AID 1671196); also: nearly all actives have a fitted effect of over 50% in size; also: potency is read from the fitted curve at half-maximal effect; as to activity change, negative = inhibition: series mostly up to about 120 µM
In short: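 Read-out is luminescence from luciferin formed by CYP2D6 turnover of a proluciferin substrate, recorded as relative luminescence units. Reactions ran 1 h at room temperature after NADPH regeneration solution was added.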

[6] = biological target: Cytochrome P450 2C19 (Homo sapiens) (UniProt P33261); assay: Cytochrome P450 Family 2 Subfamily C Member 19 (CYP2C19) small molecule antagonists: luciferase reporter qHTS assay (AID 1671197); also: nearly all actives have a fitted effect of over 65% in size; also: potency is read from the fitted curve at half-maximal effect; as to activity change, negative = inhibition: series mostly up to about 120 µM
In short: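 Quantitative high-throughput screen of the Tox21 library using CYP2C19 with proluciferin substrate. Reaction: NADPH regeneration, 37C, 1 h, after 10 min compound preincubation at room temperature. Readout: luminescence.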

[7] = biological target: Cytochrome P450 1A2 (Homo sapiens) (UniProt P05177); assay: Cytochrome P450 Family 1 Subfamily A Member 2 (CYP1A2) small molecule antagonists: luciferase reporter qHTS assay (AID 1671199); also: nearly all actives have a fitted effect of over 50% in size; also: potency is read from the fitted curve at half-maximal effect; as to activity change, negative = inhibition: series mostly up to about 120 µM
In short: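 P450-Glo CYP1A2, 1536-well qHTS: enzyme/proluciferin substrate + cpd (DMSO), 10 min RT; NADPH regen, 1 h RT; detection reagent, 20 min; luminescence, RLU.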

[8] = biological target: Voltage-gated inwardly rectifying potassium channel KCNH2 (Homo sapiens) (UniProt Q12809); assay: Human Ether-a-go-go-Related Gene (hERG) channel small molecule antagonists: fluorescence cell-based qHTS assay (AID 1671200);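 also: hERG-expressing U2OS cells given a thallium stimulus after FluxOR II dye loading; series mostly up to about 77 µM; nearly all actives have a fitted effect of over 50% in size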
In short: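 Fluorescence at 540 nm emission (480 nm excitation) was recorded kinetically for 2 min at 1-second intervals once the thallium-containing stimulus reached cells previously loaded with FluxOR II dye.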

[9] = biological target: Cytochrome P450 3A4 (Homo sapiens) (UniProt P08684); assay: Cytochrome P450 Family 3 Subfamily A Member 4 (CYP3A4) small molecule antagonists: luciferase reporter qHTS assay (AID 1671201); also: nearly all actives have a fitted effect of over 50% in size; also: potency is read from the fitted curve at half-maximal effect; as to activity change, negative = inhibition: series mostly up to about 120 µM
In short: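 qHTS, 1536-well. CYP3A4 + proluciferin substrate, cpd 10 min RT → NADPH regen 1 h RT → detection reagent 20 min → luminescence (RLU). Ketoconazole positive control.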

[10] = biological target: Cytochrome P450 2C9 (Homo sapiens) (UniProt P11712); assay: Cytochrome P450 Family 2 Subfamily C Member 9 (CYP2C9) small molecule antagonists: luciferase reporter qHTS assay (AID 1671198); also: nearly all actives have a fitted effect of over 50% in size; also: potency is read from the fitted curve at half-maximal effect; as to activity change, negative = inhibition: series mostly up to about 120 µM
In short: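 CYP2C9 activity was measured with a P450-Glo proluciferin substrate. Enzyme–substrate mix was held with compound for 10 min at room temperature, then NADPH regeneration solution was added for 1 h at 37C. Luciferin product was read as luminescence.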
% is scaled to controls: 0 for no effect and ±100 for the full control effect.

Chain of Acetylcholinesterase (Homo sapiens) (P22303 whole entry, looked up): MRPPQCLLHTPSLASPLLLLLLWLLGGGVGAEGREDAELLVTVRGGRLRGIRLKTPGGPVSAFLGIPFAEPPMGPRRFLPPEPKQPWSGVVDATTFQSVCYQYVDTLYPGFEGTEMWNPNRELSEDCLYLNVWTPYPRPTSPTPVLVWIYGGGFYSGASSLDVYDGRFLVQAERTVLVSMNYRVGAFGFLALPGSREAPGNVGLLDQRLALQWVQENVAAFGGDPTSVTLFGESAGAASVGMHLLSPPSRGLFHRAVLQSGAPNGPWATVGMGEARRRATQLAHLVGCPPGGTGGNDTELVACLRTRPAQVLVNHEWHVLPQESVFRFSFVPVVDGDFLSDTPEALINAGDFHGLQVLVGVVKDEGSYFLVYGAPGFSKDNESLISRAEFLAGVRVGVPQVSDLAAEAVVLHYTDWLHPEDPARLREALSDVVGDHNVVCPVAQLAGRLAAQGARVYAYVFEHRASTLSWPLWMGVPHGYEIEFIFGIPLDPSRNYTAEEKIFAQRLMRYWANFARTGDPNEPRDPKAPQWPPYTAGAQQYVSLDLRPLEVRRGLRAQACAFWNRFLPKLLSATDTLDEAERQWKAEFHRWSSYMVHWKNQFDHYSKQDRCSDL
Chain of Voltage-gated inwardly rectifying potassium channel KCNH2 (Homo sapiens) (Q12809 whole entry, looked up): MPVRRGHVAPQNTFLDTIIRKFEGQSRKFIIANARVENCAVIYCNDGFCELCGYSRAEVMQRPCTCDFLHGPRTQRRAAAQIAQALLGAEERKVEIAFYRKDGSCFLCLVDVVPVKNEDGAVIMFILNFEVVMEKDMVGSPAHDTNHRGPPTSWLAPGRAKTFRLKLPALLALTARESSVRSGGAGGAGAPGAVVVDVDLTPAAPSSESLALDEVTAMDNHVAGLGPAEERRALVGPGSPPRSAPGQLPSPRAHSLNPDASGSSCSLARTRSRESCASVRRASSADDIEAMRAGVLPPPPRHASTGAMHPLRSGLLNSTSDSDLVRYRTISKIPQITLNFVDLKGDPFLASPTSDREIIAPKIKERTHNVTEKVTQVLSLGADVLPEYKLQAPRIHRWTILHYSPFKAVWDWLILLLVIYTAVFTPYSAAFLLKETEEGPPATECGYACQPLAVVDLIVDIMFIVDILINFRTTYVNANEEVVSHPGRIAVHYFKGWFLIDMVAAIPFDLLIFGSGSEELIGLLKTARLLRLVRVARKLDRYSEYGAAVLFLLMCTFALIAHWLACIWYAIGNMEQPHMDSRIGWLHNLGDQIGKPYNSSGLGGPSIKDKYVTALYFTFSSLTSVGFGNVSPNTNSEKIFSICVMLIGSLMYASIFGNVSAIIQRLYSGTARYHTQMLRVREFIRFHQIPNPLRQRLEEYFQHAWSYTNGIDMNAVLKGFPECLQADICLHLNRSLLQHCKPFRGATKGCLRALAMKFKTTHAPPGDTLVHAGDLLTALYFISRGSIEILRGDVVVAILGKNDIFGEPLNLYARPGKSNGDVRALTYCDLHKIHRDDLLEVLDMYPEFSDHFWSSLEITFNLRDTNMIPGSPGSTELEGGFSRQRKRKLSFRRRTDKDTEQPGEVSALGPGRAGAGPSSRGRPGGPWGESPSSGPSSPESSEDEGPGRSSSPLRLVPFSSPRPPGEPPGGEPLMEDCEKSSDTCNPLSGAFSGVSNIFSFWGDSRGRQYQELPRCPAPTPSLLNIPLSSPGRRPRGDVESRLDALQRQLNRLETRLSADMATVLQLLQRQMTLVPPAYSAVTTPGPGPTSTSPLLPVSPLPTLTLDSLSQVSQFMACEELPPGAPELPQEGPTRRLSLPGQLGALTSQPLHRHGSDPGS
Chain of Cytochrome P450 2C9 (Homo sapiens) (P11712 whole entry, looked up): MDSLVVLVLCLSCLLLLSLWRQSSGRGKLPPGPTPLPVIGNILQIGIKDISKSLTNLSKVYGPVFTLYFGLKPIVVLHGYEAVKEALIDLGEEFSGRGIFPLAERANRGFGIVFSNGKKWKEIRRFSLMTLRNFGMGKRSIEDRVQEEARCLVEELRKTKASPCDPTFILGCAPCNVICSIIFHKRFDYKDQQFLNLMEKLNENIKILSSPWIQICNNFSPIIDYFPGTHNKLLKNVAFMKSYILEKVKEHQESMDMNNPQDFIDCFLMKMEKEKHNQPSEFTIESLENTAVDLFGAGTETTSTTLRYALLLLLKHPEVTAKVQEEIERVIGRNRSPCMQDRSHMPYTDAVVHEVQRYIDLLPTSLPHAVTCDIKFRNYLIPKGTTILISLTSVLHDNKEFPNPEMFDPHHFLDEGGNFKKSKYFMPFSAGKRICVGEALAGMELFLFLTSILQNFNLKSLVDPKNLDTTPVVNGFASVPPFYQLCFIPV
Chain of Cytochrome P450 2D6 (Homo sapiens) (P10635 whole entry, looked up): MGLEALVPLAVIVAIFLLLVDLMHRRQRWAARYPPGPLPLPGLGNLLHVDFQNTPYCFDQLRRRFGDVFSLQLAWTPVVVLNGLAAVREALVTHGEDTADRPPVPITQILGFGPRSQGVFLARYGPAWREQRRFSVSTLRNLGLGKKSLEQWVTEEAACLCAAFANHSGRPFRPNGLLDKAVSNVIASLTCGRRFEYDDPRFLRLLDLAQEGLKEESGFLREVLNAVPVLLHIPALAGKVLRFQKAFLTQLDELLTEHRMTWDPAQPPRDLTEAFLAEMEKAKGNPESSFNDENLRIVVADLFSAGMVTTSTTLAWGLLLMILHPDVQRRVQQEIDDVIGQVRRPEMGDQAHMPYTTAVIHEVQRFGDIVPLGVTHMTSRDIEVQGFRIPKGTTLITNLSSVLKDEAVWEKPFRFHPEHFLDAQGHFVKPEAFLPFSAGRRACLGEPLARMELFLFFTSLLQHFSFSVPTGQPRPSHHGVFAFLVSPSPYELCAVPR
Chain of Cytochrome P450 1A2 (Homo sapiens) (P05177 whole entry, looked up): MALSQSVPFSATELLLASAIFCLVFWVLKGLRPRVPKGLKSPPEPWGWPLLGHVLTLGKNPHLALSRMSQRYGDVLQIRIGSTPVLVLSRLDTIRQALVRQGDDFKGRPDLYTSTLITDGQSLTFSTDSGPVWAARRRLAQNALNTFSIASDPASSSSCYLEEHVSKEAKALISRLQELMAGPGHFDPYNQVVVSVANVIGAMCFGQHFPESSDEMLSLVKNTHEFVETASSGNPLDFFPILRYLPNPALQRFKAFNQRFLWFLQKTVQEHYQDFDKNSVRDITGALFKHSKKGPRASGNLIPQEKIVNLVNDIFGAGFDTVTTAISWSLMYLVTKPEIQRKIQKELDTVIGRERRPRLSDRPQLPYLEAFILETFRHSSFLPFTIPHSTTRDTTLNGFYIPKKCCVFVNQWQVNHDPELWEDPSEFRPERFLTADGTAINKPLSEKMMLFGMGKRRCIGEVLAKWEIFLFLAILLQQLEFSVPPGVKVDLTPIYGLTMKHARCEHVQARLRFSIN
Chain of Cytochrome P450 2C19 (Homo sapiens) (P33261 whole entry, looked up): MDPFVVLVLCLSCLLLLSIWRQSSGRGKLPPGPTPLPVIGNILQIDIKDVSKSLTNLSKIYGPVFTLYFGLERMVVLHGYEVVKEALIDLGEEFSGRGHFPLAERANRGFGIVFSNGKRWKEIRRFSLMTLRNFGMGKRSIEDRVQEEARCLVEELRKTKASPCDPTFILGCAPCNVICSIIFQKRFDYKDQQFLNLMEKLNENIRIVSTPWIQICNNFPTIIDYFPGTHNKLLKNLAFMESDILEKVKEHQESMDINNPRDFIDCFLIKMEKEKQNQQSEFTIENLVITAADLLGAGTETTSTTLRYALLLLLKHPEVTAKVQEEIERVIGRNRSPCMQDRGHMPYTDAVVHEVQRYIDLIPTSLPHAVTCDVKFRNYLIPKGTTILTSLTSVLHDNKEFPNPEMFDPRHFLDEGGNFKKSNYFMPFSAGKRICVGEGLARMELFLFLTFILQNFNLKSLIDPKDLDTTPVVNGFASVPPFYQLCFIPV
Chain of Cytochrome P450 3A4 (Homo sapiens) (P08684 whole entry, looked up): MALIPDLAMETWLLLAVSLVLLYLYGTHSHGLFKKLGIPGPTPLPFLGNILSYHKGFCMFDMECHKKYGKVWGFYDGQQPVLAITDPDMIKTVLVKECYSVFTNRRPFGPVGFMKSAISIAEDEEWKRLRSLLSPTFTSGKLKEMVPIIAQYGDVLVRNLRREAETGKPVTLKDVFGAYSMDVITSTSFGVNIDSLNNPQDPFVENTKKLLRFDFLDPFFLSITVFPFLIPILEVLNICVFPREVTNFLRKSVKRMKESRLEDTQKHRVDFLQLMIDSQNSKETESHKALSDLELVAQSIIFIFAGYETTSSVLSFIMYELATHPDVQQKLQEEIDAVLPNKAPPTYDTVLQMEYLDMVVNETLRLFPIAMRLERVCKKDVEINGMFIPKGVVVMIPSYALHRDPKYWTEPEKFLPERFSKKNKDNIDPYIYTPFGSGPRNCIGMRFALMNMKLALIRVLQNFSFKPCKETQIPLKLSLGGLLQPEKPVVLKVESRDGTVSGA

CCCCCCCC(=O)Cl
active: Potency [6] 40.3 µM
inactive: Potency [1] | Potency [2] | Potency [3] | Potency [4] | Potency [5] | Potency [7] | Potency [8] | Potency [9]

CC(C)(C)C(=O)Cl
inactive: Potency [1] | Potency [2] | Potency [3] | Potency [4] | Potency [5] | Potency [6] | Potency [10] | Potency [7] | Potency [8] | Potency [9]

CCCCCCC(=O)CCCCCC/C=C/C[C@@H](O)[C@H](O)[C@@](N)(CO)C(=O)O
inactive: activity, negative = inhibition [1] 0.986% [at 23.6 µM] | activity change, negative = inhibition [2] 0.415% [at 23.6 µM] | activity change, negative = inhibition [3] -0.579% [at 23.8 µM] | activity change, negative = inhibition [4] -0.169% [at 23.6 µM] | activity change, negative = inhibition [5] -0.222% [at 23.6 µM] | activity change, negative = inhibition [6] 14.2% [at 23.6 µM] | activity change, negative = inhibition [10] 9.38% [at 23.6 µM] | activity change, negative = inhibition [7] -0.0703% [at 23.6 µM] | activity change, negative = inhibition [8] 0.803% [at 15.8 µM] | activity change, negative = inhibition [9] 24.6% [at 23.6 µM]

Clc1nc(Cl)nc(Nc2ccccc2Cl)n1
active: Potency [6] 79.6 µM
inactive: Potency [1] | Potency [2] | Potency [3] | Potency [4] | Potency [5] | Potency [7] | Potency [8] | Potency [9]

OP(O)c1ccccc1
inactive: Potency [1] | Potency [2] | Potency [3] | Potency [4] | Potency [5] | Potency [6] | Potency [10] | Potency [7] | Potency [8] | Potency [9]

CCOC1Oc2ccc(OS(C)(=O)=O)cc2C1(C)C (stereo not given)
active: Potency [5] 35.3 µM | Potency [6] 3.96 µM | Potency [10] 22.3 µM | Potency [7] 35.3 µM
inactive: Potency [1] | Potency [2] | Potency [3] | Potency [4] | Potency [8] | Potency [9]

CCCCCCC1CCOC1=O (stereo not given)
active: Potency [6] 39.9 µM
inactive: Potency [1] | Potency [2] | Potency [3] | Potency [4] | Potency [5] | Potency [10] | Potency [8] | Potency [9]

ClCC1CO1 (stereo not given)
active: Potency [6] 24.3 µM
inactive: Potency [1] | Potency [2] | Potency [3] | Potency [4] | Potency [5] | Potency [10] | Potency [7] | Potency [8] | Potency [9]

CN(C)CCN(C)C
inactive: Potency [1] | Potency [2] | Potency [3] | Potency [4] | Potency [5] | Potency [6] | Potency [10] | Potency [8] | Potency [9]

O=[N+]([O-])CCO
inactive: Potency [1] | Potency [2] | Potency [3] | Potency [4] | Potency [5] | Potency [6] | Potency [10] | Potency [7] | Potency [8] | Potency [9]

CN1COCN(Cc2cnc(Cl)s2)/C1=N\[N+](=O)[O-]
inactive: Potency [1] | Potency [2] | Potency [3] | Potency [4] | Potency [5] | Potency [6] | Potency [8] | Potency [9]

CCOc1cc(OP(=S)(OC)OC)nc(CC)n1
active: Potency [6] 35.6 µM
inactive: Potency [1] | Potency [2] | Potency [3] | Potency [4] | Potency [5] | Potency [8] | Potency [9]

CC(C)[C@]12CC(=O)[C@H](C)[C@H]1C2
inactive: Potency [1] | Potency [2] | Potency [3] | Potency [4] | Potency [5] | Potency [6] | Potency [10] | Potency [7] | Potency [8] | Potency [9]

CCCOC(=O)c1cncn1C(C)c1ccccc1 (stereo not given)
active: Potency [6] 2.45 µM | Potency [10] 13.8 µM | Potency [7] 17.4 µM
inactive: Potency [1] | Potency [2] | Potency [3] | Potency [4] | Potency [5] | Potency [8]

CCN[C@H](C)Cc1cccc(C(F)(F)F)c1
inactive: Potency [1] | Potency [2] | Potency [3] | Potency [4] | Potency [6] | Potency [10] | Potency [8] | Potency [9]
active: Potency [5] 2.24 µM

Cc1cc(OC(=O)N(C)C)nn1C(=O)N(C)C
inactive: Potency [10] | Potency [8] | Potency [9]
active: Potency [1] 7.1 µM | Potency [2] 5.03 µM | Potency [3] 1.26 µM | Potency [4] 39.9 µM | Potency [5] 31.7 µM | Potency [6] 35.6 µM

CCOP(=S)(OCC)SCCl
inactive: Potency [1] | Potency [2] | Potency [3] | Potency [4] | Potency [5] | Potency [8]
active: Potency [6] 35.6 µM | Potency [10] 14.2 µM | Potency [7] 25.2 µM | Potency [9] 11.2 µM

CCOC(=O)CC(SP(=S)(OC)OC)C(=O)OCC (stereo not given)
inactive: Potency [2] | Potency [3] | Potency [4] | Potency [5] | Potency [8]
62.1 µM (active) and inactive: Potency [1]
active: Potency [6] 178 nM and 436 nM | Potency [10] 1.19 µM and 1.38 µM | Potency [7] 2.24 µM and 1.62 µM

O=C(NC(=O)c1c(F)cccc1F)Nc1cc(Cl)c(F)c(Cl)c1F
inactive: Potency [1] | Potency [2] | Potency [3] | Potency [4] | Potency [5] | Potency [8] | Potency [9]
active: Potency [6] 69.2 µM | Potency [7] 30.9 µM

COc1cc(CCN)cc(OC)c1OC
active: Potency [7] 38.7 µM
inactive: Potency [1] | Potency [2] | Potency [3] | Potency [4] | Potency [5] | Potency [6] | Potency [10] | Potency [8] | Potency [9]

c1ccc2c(c1)CCNC2
inactive: Potency [1] | Potency [2] | Potency [3] | Potency [4]
active: Potency [5] 7.28 µM | Potency [6] 57.9 µM | Potency [10] 32.5 µM

CCN(CCO)CCO
inactive: Potency [1] | Potency [2] | Potency [3] | Potency [4] | Potency [5] | Potency [6] | Potency [7] | Potency [8] | Potency [9]

COP(=O)(OC)O/C(C)=C/C(=O)N(C)C
inactive: Potency [4] | Potency [5] | Potency [6] | Potency [8] | Potency [9]
active: Potency [1] 40.2 µM | Potency [2] 63.7 µM | Potency [3] 14.3 µM

CC(Cc1ccccc1)NCCn1cnc2c1c(=O)n(C)c(=O)n2C (stereo not given)
inactive: Potency [1] | Potency [2] | Potency [3] | Potency [4] | Potency [10] | Potency [7] | Potency [8]
active: Potency [5] 4.96 µM | Potency [6] 78.7 µM
